From PubChem BioAssay AID463173 (ICCB-Longwood Screening Facility, Harvard Medical School, 2010)
The whole screen tested about 52,000 compounds, of which about 4,300 (8.3%) were called active. For the sample, actives were picked, then their nearest neighbours and some compounds at random. Unmarked numbers belong to inactive results. Rule as the data show it: active = survival mostly below about 52% (no sharp cut-off); inactive = mostly above about 56%.

test system: DeltatarO mutant; test: growth inhibition of S. aureus wild type versus tarO mutant, primary screen, teichoic acid synthesis inhibitors, RN4220, OD600 (AID 463173); settings: OD600, 18 h, hits give low values, screened at 18.75 µg/mL (by protocol)

SMILES	survival
COc1ccc(N(CC(=O)NCc2ccc(F)cc2)S(=O)(=O)c2c(C)n[nH]c2C)cc1	79%
COc1ccccc1N1CCN(C(=O)CSc2nc3ccccc3nc2Cc2ccccc2)CC1	101%
COc1ccc(-c2nc(SCC(=O)NC3CCCC3)c(-c3ccccc3)[nH]2)cc1OC	65%
Cc1ccc(-c2nnc(SC(C)C)n2-c2ccccc2)cc1	100%
O=C(NCc1ccccc1)C(c1ccco1)N(C(=O)c1csnn1)c1ccccc1 (stereo not drawn)	81%
N=c1n(CCN2CCCCC2)c2ccccc2n1CC(O)COc1ccc(Cl)cc1Cl (stereo not drawn)	-16% (active)
CCN(C(=O)CCc1nc(-c2ccc(C)cc2)no1)c1cc(C)ccc1C	-4% (active)
CC(C)CCn1c(=O)c2cccnc2n(CC(=O)Nc2ccccc2)c1=O	72%
Cc1cccc(NC(=O)Cn2cc(C(=O)c3ccco3)c3ccccc32)c1C	55%
O=C(NCCSCc1ccccc1)C1CCN(S(=O)(=O)Cc2ccccc2)CC1	66%
Cc1c(C(=O)N(Cc2ccc(N(C)C)cc2)C2CCS(=O)(=O)C2)oc2ccccc12 (stereo not drawn)	42% (active)
CCOc1ccc(NC(=O)c2ccc3c(=O)n4c(nc3c2)CCCCC4)cc1	139%
Cc1ccc(-n2ncc3c(N4CCCCCC4)ncnc32)cc1C	86%
CSc1ccc(CNC(=O)c2cc3c(=O)n(Cc4ccco4)ccc3nc2C)cc1	94%
COc1cc(/C=C(\C#N)C(=O)Nc2ccc(C)cc2)ccc1OCc1cc(=O)n2nc(C)sc2n1	78%
COc1ccccc1C(=O)Nc1nc(-c2ccccc2)ns1	45% (active)
O=C(CSC1=NCCN1)C1COc2ccccc2O1 (stereo not drawn)	88%
COC(=O)c1ccccc1NC(=O)Cn1ncc2c(C)n(Cc3ccc(F)cc3)c(C)c2c1=O	52%
CC(=O)c1cccc(S(=O)(=O)NCCc2csc3nc(-c4ccc(F)cc4)nn23)c1	88%
COc1ccccc1CNC(=O)c1cccn1-c1nnc(N2CCCCC2)s1	37% (active)
COc1ccc(OC)c(NC(=O)CSC2=Nc3ccccc3C3=NC(CCC(=O)NCCc4ccccc4)C(=O)N23)c1 (stereo not drawn)	80%
Cc1cccc(CN2CCC(CNC(=O)Cn3ncc4c([nH]c5ccc(C)cc54)c3=O)CC2)c1	120%
COc1ccccc1CC(NC(C)=O)C(=O)N1CCN(C(=O)c2cccs2)CC1 (stereo not drawn)	97%
COc1cc(NC(=O)c2cc(Cl)ccc2Cl)ccc1NC(=O)c1cc2ccccc2o1	55%

SMILES	survival
CN(C)c1ccc(CNC(=O)CCCN2C(=O)CCn3nc(-c4cccn4C)cc32)cc1	73%
COc1ccccc1NC(=O)CSc1ncc2c(n1)-c1ccccc1N(Cc1ccccc1C)S2(=O)=O	101%
Cc1ccc(-c2nn3c(=O)cc(CN4CCN(C(=O)c5ccc(C(C)(C)C)cc5)CC4)nc3s2)cc1	67%
Cc1nn2cc(-c3ccc(OC(C)C)cc3)nc2s1	84%
CCOCCc1nn2c(=O)cc(COC(=O)c3ccccc3NC(=O)c3cccs3)nc2s1	58%
CCOC(=O)c1noc2ncnc(N3CCC(C)CC3)c12	75%
c1ccc(-c2nnc(SCc3cccnc3)o2)cc1	54% (active)
CC1CCc2nc3ncn(Cc4ccc(Cl)cc4)c(=O)c3cc2C1 (stereo not drawn)	85%
CCc1cc(=O)oc2c(C)c3c(cc12)CN(CCc1ccccc1)CO3	71%
O=C(NC1CC(=O)N(c2ccc(Cl)cc2)C1)c1ccc2c(c1)OCO2 (stereo not drawn)	78%
COc1cc(O)ccc1-c1nc2cc(C)ccn2c1Nc1ccccc1C	69%
Cc1ccc(CNC(=O)C2COc3ccccc3C2)cc1 (stereo not drawn)	117%
O=c1ccc2cc(S(=O)(=O)Nc3ccc(F)c(Cl)c3)ccc2[nH]1	89%
CCc1nn(CC(=O)NCCC(C)C)c(=O)c2cc3occc3n12	125%
CCOC(=O)c1c(NC(=O)Cc2coc3cc(C)ccc23)sc2c1CCCC2	95%
CCS(=O)(=O)c1nc(S(=O)(=O)c2ccc(C)cc2)c(NCCCOC)s1	97%
CC(=O)Nc1ccc(S(=O)(=O)NCCc2csc3nc(-c4ccc(Cl)cc4)nn23)cc1	70%
COc1ccccc1N1CCN(c2cc(N3CCCC3)nc(C)n2)CC1	98%
Cc1ccccc1CS(=O)(=O)Cc1ccc(C(=O)NCCc2ccc(Cl)cc2)o1	76%
Cc1ccc(OCCn2cc(C(=O)c3cccs3)c3ccccc32)cc1	69%
COc1cc(OC)c(NC(=O)COc2ccccc2-c2nnc(-c3ccccc3)o2)cc1Cl	95%
Cc1cccc(Cn2c(COc3ccc(Cl)cc3)nc3ccccc32)c1	59%
COCCNC(=O)C(=O)NCC(c1ccc2c(c1)OCO2)N1CCOCC1 (stereo not drawn)	0% (active)
Cc1ccc(C(C(=O)NC2CCCCC2)N(C(=O)Cc2c[nH]c3ccccc23)C2CC2)o1 (stereo not drawn)	94%

SMILES	survival
CCn1c2ccccc2c2cc(C3C(C#N)=C(N)Oc4n[nH]c(C(C)C)c43)ccc21 (stereo not drawn)	3% (active)
CCCC1CC(C)(/C(C)=N\NC(N)=S)OC1=O (stereo not drawn)	98%
Cc1ccc(S(=O)(=O)N(C)c2ccc3sc(C)nc3c2)cc1	91%
Fc1ccc(F)c(Nc2c3c(nc4ccc(Cl)cc24)CCC3)c1	-18% (active)
CCOc1cc(C2C(C(=O)OC)=C(C)NC3=C2C(=O)c2ccccc23)ccc1O (stereo not drawn)	31% (active)
c1cc(CNC2CCCCC2)co1	72%
CCOc1ccc(-n2c(CCC(=O)O)ccc2-c2ccc(Br)cc2)cc1	48% (active)
COc1ccc(CCNC(=O)CCn2c(=O)c3ccccc3n(Cc3ccccc3F)c2=O)cc1OC	93% (active)
COc1ccc(-c2nsc(NC(=O)COc3ccccc3OC)n2)cc1	61%
COc1ccc(CC(=O)NCc2nc3cccnc3n2Cc2ccccc2)cc1	80%
COc1ccc(/C=C/C(=O)Nc2nc3n(n2)C(c2ccc(F)cc2)C=C(c2ccccc2)N3)cc1 (stereo not drawn)	42% (active)
COc1cc(OC)cc(C(=O)N2CCC(c3ccncc3)CC2)c1	89%
COc1ccc(CCn2c3c(c(=O)[nH]c2=O)C(NC(=O)c2ccccc2OC)(C(F)(F)F)C(=O)N3)cc1OC (stereo not drawn)	81%
CC(C)CCn1c(=O)c2sccc2n2c(CCCC(=O)NCc3ccc(F)cc3)nnc12	88%
Cc1ccc(S(=O)(=O)N2CCNCC2)cc1	87%
O=C(OCc1cc(=O)n2nc(-c3cccs3)sc2n1)c1ccccc1Br	75%
CCCN(CCC)C(=O)Cn1c(=O)n(-c2cccc(C(F)(F)F)c2)c(=O)c2c(C)c(C)sc21	44%
COc1cccc(C(=O)NCC(=O)OCc2cc(=O)n3nc(C)sc3n2)c1	116%
COc1cc(C(=O)NCc2nc(-c3ccc(Cl)cc3)no2)cc(OC)c1OC	59%
Cc1ccc(NC(=O)CSc2nc3ccc(NC(=O)CCc4ccccc4)cc3s2)cc1	90%
CCOc1ccc(-c2cc(C(=O)Nc3ccc(NC(C)=O)cc3)no2)cc1	61%
COc1ccc(OC(=O)c2cn(-c3cccc(OC)c3)c(=O)c3ccccc23)cc1	80%
CCc1ccc(S(=O)(=O)c2cn(C)c3cc(OC)c(OC)cc3c2=O)cc1	121%
O=C(CNCC1CCCO1)Nc1ccccc1-n1cccc1 (stereo not drawn)	70%

SMILES	survival
CCc1ccc2nc(N3CCN(C(=O)c4ccco4)CC3)sc2c1	86%
COc1ccc(Cl)cc1NC(=O)CSc1nc(-c2ccco2)cc(C(F)(F)F)n1	31% (active)
Cc1ccc(CNC(=O)CSCc2nc(-c3ccc(Cl)cc3)oc2C)cc1	66%
CCCCN1CC(c2nc3ccccc3n2CCCCOc2c(C)cccc2C)CC1=O (stereo not drawn)	46% (active)
COc1ccc(-c2nc3scc(CCNS(=O)(=O)c4cccs4)n3n2)cc1	6% (active)
CC1CCN(c2nc3c(S(=O)(=O)c4ccccc4)nnn3c3ccsc23)CC1	113%
COc1ccc(CCNC(=O)Cn2c(=O)n(-c3cc(OC)c(OC)c(OC)c3)c(=O)c3ccccc32)cc1OC	81%
COc1ccccc1OCC(=O)N(Cc1ccco1)Cc1ccccc1F	64%
CCc1ccc(NC(=O)Cn2nnc(C(=O)NCCc3ccccc3)c2N)cc1	99%
CCN1c2ccccc2-c2nc(SCC(=O)Nc3c(C)cc(C)cc3C)ncc2S1(=O)=O	102%
Cc1noc(/C=C/c2cccs2)c1S(=O)(=O)N1CCC(C(=O)Nc2ccc(F)c(Cl)c2)CC1	52%
CCOc1ccc(-c2nnc(SCC(=O)c3ccc(F)cc3)n2-c2ccccc2)cc1	168%
CC1(C)OC2C(CO)OC(n3ncc(=O)[nH]c3=O)C2O1 (stereo not drawn)	86%
CCN(CC)c1ccc(NC(=O)C2CCN(S(=O)(=O)c3ccc4c(c3)oc(=O)n4C)CC2)c(C)c1	90%
CCOc1ccccc1NC(=O)C(CC)Sc1nc2ccncc2[nH]1 (stereo not drawn)	122%
O=S(=O)(c1ccc(-c2cc(C(F)(F)F)on2)s1)N1CCN(c2ccccc2)CC1	75%
COc1ccccc1CNC(=O)CCCn1c(=O)c2ccccc2n(Cc2ccc(C)cc2)c1=O	132%
Cc1ccccc1Cn1nnc2c(=O)[nH]c(C3CCCN(C(=O)c4ccc(F)cc4)C3)nc21 (stereo not drawn)	114%
Cc1ccc(O)c(C(CC(=O)NCC2(c3ccccc3)CCCC2)c2ccccc2)c1 (stereo not drawn)	82%
CC(C)c1ccc(NC(=O)Nc2csc3c2CCCC3)cc1	13% (active)
N#Cc1ccc(OC(=O)c2cc(-c3ccc4c(c3)OCCO4)on2)cc1	117%
